High-throughput results deposited in PubChem by National Center for Advancing Translational Sciences (NCATS).
PTHR1 agonist – activates the human parathyroid hormone receptor PTHR1 | Q03431 | HEK293 GP2 PTHR1 cells, GloSensor cAMP luminescence, 1 h | Potency, µM (titrated, usually from 115 µM), for inactives: top-dose activation, hits mostly activators | 410,000 tested, 0.075% active | AID 743266; note: potency is the fitted concentration of half-maximal effect; nearly all actives have a fitted effect of over 55% in size
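HEK-293-derived GP2 cells expressing PTHR1 and a GloSensor cAMP reporter, 3,000/well, plated overnight, given luciferin plus IBMX (each 0.5 mM as added) for 1 h at 37 °C, then compound for 1 h at 37 °C. Luminescence was read after 15 min at room temperature.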
TCR act – T cell receptor activation; primary human leukocytes, anti-CD3, IL-2 HTRF, 48 h; 330,000 tested, under 10 active; Potency, µM (doses to about 9.22 µM), for inactives: at the top dose activation of IL-2 secretion, most hits filed as activators; note: % of control where 0% means no effect
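TCR engagement came from a-CD3 beads alone, with compounds added to primary human leukocytes for 48 hr. Secreted IL-2 bridged europium cryptate- and d2-labelled anti-IL-2 antibodies, giving FRET emission at 665nm after 320nm excitation.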
RXFP1 agonist – agonists of human relaxin receptor RXFP1. AID 2676. Q9HBX9. HEK293T-RXFP1 cAMP TR-FRET, 30 min; response scale: percent of porcine relaxin response, buffer zero. 370,000 tested, 0.3% active. Potency, µM (doses to about 57.5 µM), inactives show top-dose activation, most hits filed as activators; note: potency is the fitted concentration of half-maximal effect; % is set by controls: 0 for no effect and ±100 for the full control effect; nearly all actives have a fitted effect of over 60% in size
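HEK293T cells stably expressing RXFP1 were pretreated with the PDE4 inhibitor Ro 20174, exposed to compounds for 30 min at 37C, lysed, and cAMP was read by TR-FRET. Data normalized to buffer (basal) and 29 nM porcine relaxin (100%).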
RXFP1 antagonist – antagonists of human relaxin receptor RXFP1; Q9HBX9; HEK293-RXFP1, relaxin-stimulated cAMP HTRF, 30 min; hits give low values; activity change, negative = inhibition, % at 57.5 µM; 350,000 tested, 0.59% active; AID 1259400;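 active = activity change of -60% or lower, but not beyond a set lower limit; inconclusive = change between -60% and -40%, or beyond the set limit; inactive = change above -40%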; note: % is set by controls: 0 for no effect and ±100 for the full control effect
NPSR antagonist – neuropeptide S receptor (human) antagonism, cAMP; CHO-NPSR cells, cAMP TR-FRET, antagonist mode; Potency, µM (series often up to 38.3 µM), without a hit: at the top dose activity change, negative = inhibition, most hits filed as inhibitors; 220,000 tested, 1% active; AID 1461; note: potency is the fitted concentration of half-maximal effect; % is set by controls: 0 for no effect and ±100 for the full control effect; nearly all actives have a fitted effect of over 50% in size
TSHR antagonist – antagonists of human thyroid stimulating hormone receptor. 330,000 tested, 0.2% active. AID 504810. TSHR-expressing cells, TSH-stimulated cAMP HTRF, 2 h; hits give low values. P16473. activity change, negative = inhibition, % at 11.5 µM;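 active = activity change below a set negative limit, meaning inhibition stronger than a set level, cut at about -70% in these data; inconclusive = activity change between two set negative limits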; note: % is set by controls: 0 for no effect and ±100 for the full control effect
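Competitive HTRF cAMP read-out (cryptate anti-cAMP antibody, cAMP-d2; 30 min, room temperature) in freshly harvested TSHR cells. Compounds added before TSH at EC80 (4nM final), followed by 2 hours' incubation at 37 deg C.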
The depositor's hits bear a star; i = inactive; ? = inconclusive; / = not tested or not shown; [ ] = dose if it differs, or a comment. Only a selection was taken, and hits are over-represented in it overall. Unless noted, calls come from the whole dose curve; as a rule, active = well fitted curve in the direction sought with a large enough effect; inconclusive = small, poorly fitted or top-dose-only effect, or another doubt; inactive = no such curve, though single readings can be large; an effect the other way counts as inactive or inconclusive.

SMILES | PTHR1 agonist | TCR act | RXFP1 agonist | RXFP1 antagonist | NPSR antagonist | TSHR antagonist
CCOC(=O)c1cc(OC(=O)c2cc(Cl)ccc2OC)n(-c2ccccc2)n1 | i | / | 0% | / | / | /
Cc1ccc2[nH]c(=O)c(CN(Cc3ccc4c(c3)OCO4)Cc3nnnn3C3CCCC3)cc2c1 | -63% | -4% | 6% | 1 | 13µM* | /
CN1CC(=O)N(CC(=O)N2N=C(c3ccc(Cl)cc3)CC2c2ccco2)C1=O (centres undefined) | i | 6% | 0% | -9 | 1% | 7
Cc1[nH]c2ccccc2c1/C=N/Nc1ccccc1[N+](=O)[O-] | i | / | -4% | -18 | 10µM* | -19
Cc1nc(SCc2ccc([N+](=O)[O-])cc2)n[nH]1 | ? | -3% | 1% | -73* | / | -2
O=c1c2ccccc2[nH]c(=S)n1Cc1ccc2c(c1)OCO2 | -2% | -1% | ? | -16 | -34% | 18
Fc1ccccc1-c1n[nH]c(=S)n1/N=C/c1c[nH]c2ccccc12 | -18% | -7% | 1% | -109* | -18% | -22
Cn1c2ccccc2c2cc(/C=N/NC(=O)c3cc(O)ccc3O)ccc21 | i | / | 3% | -112* | / | 17
Cc1cc(=O)n(CC(=O)N2CCN(c3ccc(F)cc3)CC2)c2c1c(C)nn2C | -4% | / | 9% | / | / | /
Cc1ccc(S(=O)(=O)Nc2c(NC3CCCCC3)c3ccccc3oc2=O)cc1C | i | -6% | 0% | 6 | / | 19
Cc1ccc(CSc2nc3cccnc3n2Cc2ccc(C(=O)NC3CCCCC3)cc2)cc1 | -7% | / | 20µM* | -4 | / | /
O=C1/C(=C/c2ccncc2)SC(=S)N1Cc1ccccc1 | -29% | 1% | -1% | -99* | 1%[7.67 µM] | -1
O=C(CN1C(=O)C2CC=CCC2C1=O)Nc1nc(-c2ccc(F)cc2)cs1 (centres undefined) | -25% | -1% | 1% | -84* | / | -9
Cc1ccc(OCC(=O)N(Cc2ccco2)Cc2ccco2)cc1C | -9% | / | 0% | -60* | / | /
CCCOc1cccc(C2c3c(-c4ccccc4O)n[nH]c3C(=O)N2Cc2ccco2)c1 (centres undefined) | -28% | / | 0% | -80* | / | /
O=C(Nc1ccccc1OCc1cc(=O)n2ccccc2n1)Nc1ccccc1C(F)(F)F | -39% | / | 9% | 3 | / | /
Cc1nnc2c(Nc3cccc(O)c3)nc3ccccc3n12 | -18% | / | 8% | -4 | / | /
CCN(CC)C(=O)Nc1ccc(OCC(O)CNC(C)(C)C)c(C(C)=O)c1 (centres undefined) | / | / | / | -11 | / | /
CCSc1ncc(Cl)c(C(=O)Nc2ccc(S(=O)(=O)N(C)c3ccccc3)cc2)n1 | -24% | / | 1% | / | / | /
CC(=O)c1ccc(NC(=O)CSc2nc(-c3ccccc3C)nc3c2c(=O)n(C)c(=O)n3C)cc1 | -25% | / | ? | -5 | / | /
CCOC(=O)c1cnc(-n2nc(C)cc2C)nc1NCCc1ccccc1 | i | -7% | -1% | -23 | 13µM* | -1
Cc1ccc(C)c(N2CCN(C(=O)CCCn3c(=S)[nH]c4cc5c(cc4c3=O)OCO5)CC2)c1 | -47% | 0% | 0% | -102* | -19%[46.1 µM] | -38
CCCCNC(=O)CSc1nc2cc3c(cc2c(=O)n1CCC(=O)NCCc1ccc(OC)c(OC)c1)OCO3 | -8% | 4% | 3% | -12 | -15% | 17
C[N+](C)(C)CCC(=O)c1cccc2ccccc12 | / | / | / | / | 32µM* | /
O=C(Nc1ccc2nc(SCC(=O)N3CCOCC3)sc2c1)c1ccc(Br)cc1 | -18% | / | 11% | -19 | / | /
CC(=O)Nc1ccc(NC(=O)c2cc(-c3cc(C)cc(C)c3O)n[nH]2)cc1 | i | 0% | -4% | -5 | / | 7
C=CCNC(=O)CC1C(=O)NCCN1Cc1ccc(-c2ccccc2)cc1 (centres undefined) | -10% | -17% | 1% | -2 | 7% | 8
CCOC(=O)c1nnc(-c2ccc(C)cc2)nc1N1CCSCC1 | -33% | -3% | 0% | -68* | -30% | 7
